From PubChem BioAssay AID893 (National Center for Advancing Translational Sciences (NCATS), 2007)
In all, about 75,000 compounds went through this assay and about 5,700 (7.6%) were called active. Not shown: some 7% with an inconclusive outcome. Shown is part of a subset that was picked to be rich in actives. A call without a number means that no potency is given here. Unmarked numbers belong to inactive results. The call rests on the fitted dose curve; in most records, active means well fitted inhibition curve with a large enough effect; inconclusive means small, poorly fitted or top-dose-only effect; inactive means no such curve, though single readings can be large or run the other way.
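Further: the protocol describes HADH2 (HSD17B10) and not the HSD17B4 of the title; nearly all actives have a fitted effect of over 70% in size.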
Potency means the concentration at half of the fitted maximal effect.

Each compound was assayed against 3-hydroxyacyl-CoA dehydrogenase type-2 (Homo sapiens) (UniProt Q99714) (assay: qHTS Assay for Inhibitors of HSD17B4, hydroxysteroid (17-beta) dehydrogenase 4). Conditions: recombinant HSD17B10, NADH fluorescence kinetic; series mostly up to 57.1 µM.
How it was run: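 Enzyme plus compound, 15 min room temperature; substrate mix added (NAD+ 1 mM, beta-hydroxybutyryl-CoA 90 uM final); plates read kinetically for NADH fluorescence. HADH2 was His-tagged, E. coli-derived, 20 nM.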
`Cc1cc(NC(=O)CN2CCC(O)(c3cccc(F)c3)CC2)no1` was tested, and the Potency was “inactive”.
In the case of `CC(C)Cn1c(CCC(=O)O)ccc1-c1cccs1`, the Potency is reported as 31.6 µM (active).
Compound `COc1cccc([C@H]2Oc3ccc(OC)cc3/C(=N\OCC[C@@H]3C=C[C@H](OC(C)=O)[C@H](COC(C)=O)O3)[C@@H]2O)c1` has an activity change, negative = inhibition of -5.53% [at 11.4 µM].
In the case of `Cc1ccc2oc(=O)ccc2c1`, the Potency is reported as “inactive”.
With `CCOC(=O)N1CCC(NC(=O)c2cnn3ccccc23)CC1` the Potency was 31.6 µM (active).
In the case of `CCOC(=O)C1CCCCN1Cc1ccc(OC)c(OC)c1OC` (stereo not drawn), the Potency is reported as “inactive”.
With `CN(C)CCCn1c(N)c(C#N)c2nc(C#N)c(C#N)nc21` the Potency was 25.1 µM (active).
With `CC(C)CCNC(=O)CCNS(=O)(=O)c1ccc(Cl)cc1` the Potency was “inactive”.
In the case of `Cc1cc2nc(-c3ccc(NC(=O)c4cccnc4)cc3)oc2cc1C`, the Potency is reported as “inactive”.
In the case of `Cc1cccn2c(=O)c3cc(C#N)c(=NC(=O)c4cccnc4)n(CC4CCCO4)c3nc12` (stereo not drawn), the Potency is reported as 7.94 µM (active).
With `COc1ccc2c(=O)cc(-c3ccccc3)oc2c1O` the Potency was “inactive”.
For `O=C(Nc1nc(-c2ccncc2)cs1)C1COc2ccccc2O1` (stereo not drawn), the Potency was 31.6 µM (active).
With `O=C(c1cnccn1)N1CCC[C@@]2(CCN(Cc3ccncc3)C2)C1` the Potency was “inactive”.
`COc1cccc(-n2c(Cc3cc(=O)[nH]c(=O)[nH]3)nnc2SCC(=O)Nc2ccccc2)c1` was tested, and the Potency was “inactive”.
In the case of `C[C@@H](Nc1nc(-c2ccccc2)nc2c1oc1ccccc12)C(=O)O`, the Potency is reported as “inactive”.
In the case of `COC(=O)c1ccccc1NC(=O)c1ccccc1NS(C)(=O)=O`, the Potency is reported as “inactive”.
For `Nc1ncn(C2OC(CO)C(O)C2O)c(=O)n1` (stereo not drawn), the Potency was “inactive”.
In the case of `CCCCn1c(SCC(=O)N2CCC(C(=O)OCC)CC2)nc2cc(S(N)(=O)=O)ccc21`, the Potency is reported as “inactive”.
For `Cc1ccc(CCn2c3c(c4ccccc42)CN(C)CC3)cn1`, the Potency was “inactive”.
`O=C(O)c1ccc(NC(=O)C2CCCCC2)cc1` was tested, and the Potency was “inactive”.
With `C=CCn1c(C(C)NC(=O)CC)nc2ccccc21` (stereo not drawn) the Potency was “inactive”.
With `CN(C)c1cc2c(Nc3ccc4c(cnn4Cc4ccccc4)c3)ncnc2cn1` the Potency was “inactive”.
With `Cc1cc(C(F)(F)F)n2ncc(-c3ccccc3)c2n1` the Potency was “inactive”.
For `O=C(CCCOc1ccccc1)Nc1cccc(C(=O)O)c1`, the Potency was “inactive”.
In the case of `CC1CCCC(C)N1CCCNC(=O)c1cc2c(=O)n(C)c3ccccc3c2n1C` (stereo not drawn), the Potency is reported as 31.6 µM (active).
In the case of `Cc1nc2cnc(Nc3ccccc3)nc2n(Cc2ccc(F)cc2)c1=O`, the Potency is reported as “inactive”.
In the case of `COc1ccc(C)cc1-n1nnnc1SCC(=O)c1cc(C)n(Cc2ccco2)c1C`, the Potency is reported as “inactive”.
`CCN1CCCC1CNC(=O)Cn1cnc2ccc(S(=O)(=O)N3CCC(C)CC3)cc2c1=O` (stereo not drawn) was tested, and the Potency was “inactive”.
For `COc1ccc(CCNC(=O)C2CCN(c3nn4c(=O)cc(C)nc4s3)CC2)cc1OC`, the Potency was “inactive”.
In the case of `COc1ccc(OC)c(C(=O)c2coc3ccc(O)c(CN4CCOCC4)c23)c1`, the Potency is reported as “inactive”.
`CCOc1ccc(OCC)c(NC(=O)CSc2nnc(Cn3cnc4ccccc43)n2C)c1` was tested, and the Potency was “inactive”.
`CCOC(=O)c1cccc(NC(=O)CN(c2ccc(C)cc2)S(=O)(=O)c2c(C)noc2C)c1` was tested, and the Potency was “inactive”.
In the case of `Cc1cc(N2CCCC2)n2nc(C)c(-c3ccccc3)c2n1`, the Potency is reported as “inactive”.
`c1ccc(-n2ncc(-c3nn[nH]n3)n2)cc1` was tested, and the Potency was 31.6 µM (active).
`CS(=O)(=O)N1CCC[C@@]2(CCN(c3ccncc3)C2)C1` was tested, and the Potency was “inactive”.
In the case of `COc1ccc(-c2noc(COc3ccc(Cl)c(C)c3)n2)cc1`, the Potency is reported as “inactive”.
`CC(=O)N1CCN(CCN=CC2=C(O)CC(C)(C)CC2=O)CC1` was tested, and the Potency was “inactive”.
`CO/N=C\[C@@H](C)[C@H](OCc1ccccc1)C(C)C` gave an activity change, negative = inhibition of -1.19% [at 11.4 µM].
In the case of `CCOC(=O)c1cnc(SCC(=O)NCc2ccco2)nc1N`, the Potency is reported as “inactive”.
With `CC(N)=NCc1cccc(CN)c1` the Potency was “inactive”.
For `CN1CCCc2cc(C#N)c(=O)[nH]c21`, the Potency was 15.8 µM (active).
With `COc1ccc2oc(=O)c(C(=O)O)cc2c1` the Potency was “inactive”.
With `COc1cc(-c2nc(S(=O)(=O)c3ccc(Cl)cc3)c(N(C)C)o2)cc(OC)c1OC` the Potency was “inactive”.
For `CCc1ccc(NC(=O)CSc2nnc(-c3cnccn3)n2Cc2ccco2)cc1`, the Potency was “inactive”.
With `CCOc1ccc(N2C(=O)CC(N(O)c3ccccc3)C2=O)cc1` (stereo not drawn) the Potency was “inactive”.
For `CCOc1ccc(NC(=O)CSc2nc3c(c(=O)n2-c2ccccc2OC)SCC3)cc1`, the Potency was “inactive”.
`CC(C)(C)NCC[C@@H](O)c1cc(C(F)(F)F)nc2c(C(F)(F)F)cccc12` was tested, and the activity change, negative = inhibition was 3.93% [at 11.4 µM].
For `CCCCn1nnnc1NCc1cc(OC)c(OC)c(OC)c1`, the Potency was “inactive”.
With `NC(=O)COc1ccc2c3c(c(=O)oc2c1)CCCCC3` the Potency was 25.1 µM (active).
With `CCC1(C)Cc2c(sc3nc4n(c(=O)c23)CCCS4)CO1` (stereo not drawn) the Potency was 31.6 µM (active).
For `CCOC(=O)c1ccc2[nH]c(C)c(CN3CCN(C)CC3)c(=O)c2c1`, the Potency was “inactive”.
`CCOc1cc2[nH]c(=S)n(CCCN3CCCC3=O)c(=O)c2cc1OCC` was tested, and the Potency was “inactive”.
For `O=C(CS(=O)(=O)c1cn(Cc2cccc(F)c2)c2ccccc12)N1CCCCC1`, the Potency was “inactive”.
